{"source": "the supplement of paper PMC7366291", "note": "Where a name gives a salt, the structure may show the parent alone. ± gives the standard deviation.", "data": [{"tested_on": "Danio rerio Tg(wt1b:EGFP) embryo, pronephros", "assay": "glomerular separation, fold change vs DMSO control; higher = glomeruli further apart (abnormal)", "settings": "25 µM; exposure: 24-48 hpf", "procedure,_shortened": "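Features are reported as fold changes against the mean of same-day DMSO-treated embryos. Before that, values more than 2 SD away from the feature mean were excluded. The embryos, dechorionated Tg(wt1b:EGFP) zebrafish, had been exposed from 24 to 48 hpf at 28.5°C to 25 μM compound in 0.5% DMSO in HEPES-buffered E3 with 0.003% PTU, and distances and angles came from 16 manually set points on maximum projections of dorsal pronephros images in Fiji.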", "values": [{"smiles": "CCC1(c2ccccc2)NC(=O)N(C)C1=O", "note": "(centres undefined) [Mephenytoin]", "glomerular separation": "1.13 ± 0.4"}, {"smiles": "Cc1c(N)c(=O)n(-c2ccccc2)n1C", "note": "[Ampyrone]", "glomerular separation": "0.975 ± 0.3"}, {"smiles": "Cc1ncc([N+](=O)[O-])n1CC(C)O", "note": "(centres undefined) [Secnidazole]", "glomerular separation": "0.775 ± 0.29"}, {"smiles": "CCCOc1ccc2[nH]c(NC(=O)OC)nc2c1", "note": "[Oxibendazol]", "glomerular separation": "5.39 ± 2.3"}, {"smiles": "CCc1cc(C(N)=S)ccn1", "note": "[Ethionamide]", "glomerular separation": "0.955 ± 0.39"}, {"smiles": "CCCc1nc(C)c2c(=O)nc(-c3cc(S(=O)(=O)N4CCN(CC)CC4)ccc3OCC)[nH]n12", "note": "[Vardenafil]", "glomerular separation": "1.24 ± 0.46"}, {"smiles": "COc1cc(NS(=O)(=O)c2ccc(N)cc2)ncn1", "note": "[Sulfamonomethoxine]", "glomerular separation": "0.898 ± 0.44"}, {"smiles": "Nc1nc(F)nc2c1ncn2[C@@H]1O[C@H](CO)[C@@H](O)[C@@H]1O", "note": "[Fludarabine]", "glomerular separation": "0.97 ± 0.29"}, {"smiles": "Oc1c(I)cc(Cl)c2cccnc12", "note": "[Clioquinol]", "glomerular separation": "4.35 ± 1.5"}, {"smiles": "Cc1cccc(C)c1NC(=O)C1CCCCN1C", "note": "(centres undefined) [Mepivacaine hydrochloride]", "glomerular separation": "0.751 ± 0.32"}, {"smiles": "Nc1cc(-c2ccncc2)c[nH]c1=O", "note": "[Amrinone]", "glomerular separation": "0.609 ± 0.23"}, {"smiles": "CC(=O)NCCCS(=O)(=O)O", "note": "[Acamprosate calcium]", "glomerular separation": "1.02 ± 0.41"}, {"smiles": "CN1C2CCCC1CC(NC(=O)c1nn(C)c3ccccc13)C2", "note": "(centres undefined) [Granisetron]", "glomerular separation": "0.791 ± 0.23"}, {"smiles": "N[C@@H](C(=O)N[C@@H]1C(=O)N2C(C(=O)O)=C(Cl)CC[C@H]12)c1ccccc1", "note": "[Loracarbef]", "glomerular separation": "1.06 ± 0.25"}, {"smiles": "COC(=O)Nc1nc2cc(C(=O)c3ccc(F)cc3)ccc2[nH]1", "note": "[Flubendazol]", "glomerular separation": "1.81 ± 0.69"}, {"smiles": "Nc1nc(=S)c2ncn([C@@H]3O[C@H](CO)[C@@H](O)[C@H]3O)c2[nH]1", "note": "[Thioguanosine]", "glomerular separation": "1.01 ± 0.38"}, {"smiles": "CC(C)NC[C@@H](O)COc1ccc(CC(N)=O)cc1", "note": "[(R)-(+)-Atenolol]", "glomerular separation": "0.655 ± 0.16"}, {"smiles": "CC1(C)O[C@@H]2C[C@H]3[C@@H]4CCC5=CC(=O)C=C[C@]5(C)[C@H]4[C@@H](O)C[C@]3(C)[C@]2(C(=O)CO)O1", "note": "[Desonide]", "glomerular separation": "1.63 ± 0.49"}, {"smiles": "CC(C)(C)NC[C@H](O)c1ccc(O)c(CO)c1", "note": "[Levalbuterol hydrochloride]", "glomerular separation": "0.811 ± 0.27"}, {"smiles": "C[C@H](N[C@@H](CCc1ccccc1)C(=O)O)C(=O)N1CCC[C@H]1C(=O)O", "note": "[Enalaprilat dihydrate]", "glomerular separation": "1.03 ± 0.34"}, {"smiles": "CCN(CC)CCOC(=O)C1(C2CCCCC2)CCCCC1", "note": "[Dicyclomine hydrochloride]", "glomerular separation": "1.3 ± 0.41"}, {"smiles": "CCN(CC)CCNC(=O)c1cc(S(C)(=O)=O)ccc1OC", "note": "[Tiapride hydrochloride]", "glomerular separation": "1.1 ± 0.29"}, {"smiles": "NS(=O)(=O)c1cc(Cl)c(Cl)c(S(N)(=O)=O)c1", "note": "[Dichlorphenamide]", "glomerular separation": "0.91 ± 0.4"}, {"smiles": "O=C(Nc1ccc([N+](=O)[O-])cc1Cl)c1cc(Cl)ccc1O", "note": "[Niclosamide]", "glomerular separation": "1.53 ± 0.67"}, {"smiles": "NC(N)=Nc1nc(CSCC/C(N)=N/S(N)(=O)=O)cs1", "note": "[Famotidine]", "glomerular separation": "1.11 ± 0.48"}, {"smiles": "O=C1c2cccc(O)c2C(=O)c2c(O)cccc21", "note": "[1,8-Dihydroxyanthraquinone]", "glomerular separation": "1.16 ± 0.45"}, {"smiles": "Cc1c(-c2ccccc2)oc2c(C(=O)OCCN3CCCCC3)cccc2c1=O", "note": "[Flavoxate hydrochloride]", "glomerular separation": "1.17 ± 0.37"}, {"smiles": "CCN(CCCCOC(=O)c1ccc(OC)c(OC)c1)C(C)Cc1ccc(OC)cc1", "note": "(centres undefined) [Mebeverine hydrochloride]", "glomerular separation": "0.925 ± 0.3"}, {"smiles": "CC[C@@H](CO)NCCN[C@@H](CC)CO", "note": "[Ethambutol dihydrochloride]", "glomerular separation": "1.28 ± 0.4"}, {"smiles": "NC(=O)c1ncn([C@@H]2O[C@H](CO)[C@@H](O)[C@H]2O)n1", "note": "[Ribavirin]", "glomerular separation": "0.913 ± 0.3"}, {"smiles": "CCCCC(=O)O[C@H]1CC[C@H]2[C@@H]3CCc4cc(O)ccc4[C@H]3CC[C@]12C", "note": "[Estradiol Valerate]", "glomerular separation": "1.02 ± 0.37"}, {"smiles": "Cc1ccc(S(=O)(=O)NC(=O)NN2CCCCCC2)cc1", "note": "[Tolazamide]", "glomerular separation": "0.828 ± 0.19"}, {"smiles": "Cc1ncc(CO)c(CO)c1O", "note": "[Pyridoxine hydrochloride]", "glomerular separation": "0.838 ± 0.25"}, {"smiles": "NS(=O)(=O)c1cc2c(cc1Cl)NCNS2(=O)=O", "note": "[Hydrochlorothiazide]", "glomerular separation": "1.03 ± 0.25"}, {"smiles": "C[C@H](CCC(=O)O)[C@H]1CC[C@H]2[C@@H]3[C@@H](O)C[C@@H]4C[C@H](O)CC[C@]4(C)[C@H]3CC[C@]12C", "note": "[Urosiol]", "glomerular separation": "1.3 ± 0.7"}, {"smiles": "OC[C@H]1O[C@@H](Oc2ccc(O)cc2)[C@H](O)[C@@H](O)[C@@H]1O", "note": "[Arbutin]", "glomerular separation": "0.869 ± 0.33"}, {"smiles": "NS(=O)(=O)c1cc2c(cc1Cl)NC(CC1CCCC1)NS2(=O)=O", "note": "(centres undefined) [Cyclopenthiazide]", "glomerular separation": "0.818 ± 0.23"}, {"smiles": "CCCN[C@H]1CCc2nc(N)sc2C1", "note": "[Pramipexole dihydrochloride]", "glomerular separation": "0.857 ± 0.44"}, {"smiles": "OCCN1CCN(CC/C=C2/c3ccccc3Sc3ccc(Cl)cc32)CC1", "note": "[Zuclopenthixol dihydrochloride]", "glomerular separation": "1.17 ± 0.21"}]}]}
